Among the data in PubChem BioAssay (EPA / NIEHS) are outcome and AC50 values, retold here.

Records with an inconclusive call do not appear. Activity calls are given as the source filed them. Rule for the calls, unless noted: active = hit-call score of the fitted dose curve at least 0.9, where 1 is the maximum; inconclusive = response in the unintended direction; inactive = score below 0.9.

In test [1] the target is bovine Gamma-Aminobutyric Acid Type A Receptor BDZ, alpha 5 site (GABARa5), GABRA5 (gene 523515) (UniProt Q08E50). The test is described as follows: NVS_LGIC_bGABARa5: NovaScreen (NVS) Ligand-Gated Ion Channel Assay for bovine Gamma-Aminobutyric Acid Type A Receptor BDZ, alpha 5 site (GABARa5) (AID 2283323). The procedure, abridged:
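Radioligand competitive displacement binding on bovine hippocampal membranes, read 1 hr after dosing by filter-based scintillation counting. Primary screen at 25 uM in duplicate; actives (e.g. ≥30% inhibition) then run in concentration-response up to 50 uM.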

Test [2] deals with Glutamate receptor ionotropic, kainate 1 (Rattus norvegicus) (UniProt P22756). In words: NVS_IC_rKAR: NovaScreen (NVS) Ion Channel Assay for rat Kainic Acid Receptors (KAR) (AID 2283334; active = hit-call score of the fitted dose curve at least 0.9, where 1 is the maximum; inactive = score below 0.9). The procedure, abridged: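 Radioligand displacement binding using rat forebrain membranes, 1 h incubation, filter-based scintillation counting. Screened in duplicate at 25 uM, with actives retested in concentration-response up to 50 uM; fitted against DMSO.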
Glutamate receptor ionotropic, kainate 1 (Rattus norvegicus), sequence (P22756 whole entry, looked up): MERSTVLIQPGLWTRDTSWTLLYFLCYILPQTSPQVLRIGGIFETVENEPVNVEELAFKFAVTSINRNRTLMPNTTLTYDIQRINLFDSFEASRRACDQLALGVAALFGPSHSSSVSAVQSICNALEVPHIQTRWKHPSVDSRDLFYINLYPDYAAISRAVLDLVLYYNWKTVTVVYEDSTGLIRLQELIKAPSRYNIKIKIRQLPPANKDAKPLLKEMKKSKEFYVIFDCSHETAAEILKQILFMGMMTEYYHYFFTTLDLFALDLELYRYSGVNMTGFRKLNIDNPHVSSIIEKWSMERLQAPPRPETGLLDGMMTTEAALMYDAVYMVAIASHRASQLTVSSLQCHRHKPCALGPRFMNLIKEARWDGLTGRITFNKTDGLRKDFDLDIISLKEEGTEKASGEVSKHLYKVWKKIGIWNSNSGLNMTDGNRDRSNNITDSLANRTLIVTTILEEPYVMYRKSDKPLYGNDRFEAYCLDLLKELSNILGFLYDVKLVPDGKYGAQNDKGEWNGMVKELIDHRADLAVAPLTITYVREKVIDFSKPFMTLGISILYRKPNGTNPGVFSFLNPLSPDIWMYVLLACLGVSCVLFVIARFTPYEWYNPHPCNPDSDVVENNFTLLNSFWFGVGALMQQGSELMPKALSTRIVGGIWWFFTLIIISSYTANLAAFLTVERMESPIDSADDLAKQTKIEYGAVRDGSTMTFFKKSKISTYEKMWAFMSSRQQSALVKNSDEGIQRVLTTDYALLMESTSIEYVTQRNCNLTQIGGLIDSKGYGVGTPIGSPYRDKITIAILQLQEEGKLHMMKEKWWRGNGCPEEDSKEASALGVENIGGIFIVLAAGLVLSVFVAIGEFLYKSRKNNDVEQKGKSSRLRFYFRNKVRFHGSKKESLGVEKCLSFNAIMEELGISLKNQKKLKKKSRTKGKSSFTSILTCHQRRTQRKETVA

Test [3] in a line: NVS_IC_rCaBTZCHL: NovaScreen (NVS) Ion Channel Assay for Calcium Channel, Type L, Benzothiazepine Site (CaBTZCHL) (AID 2283337). The procedure, abridged: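 Competitive displacement of a site-specific radioligand from rat cortex membranes, measured as signal loss against DMSO baseline by filter radiodetection after 1.5 h. Single-point 25 uM primary screen.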
For test [4], the target named is Sodium channel protein type 1 subunit alpha (Rattus norvegicus) (UniProt P04774). The test is described as follows: NVS_IC_rNaCh_site2: NovaScreen (NVS) Ion Channel Assay for rat Sodium Channel, Site 2 (NaCh) (AID 2283322).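 Note: hit means loss of radioligand binding signal relative to DMSO so AC50 marks displacement.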 Put shortly: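 Membranes: rat forebrain. Format: competitive radioligand displacement, filter separation, scintillation readout, 1 h exposure. Primary screen in duplicate at 25 uM; actives retested in concentration series.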

The target of test [5] is human Serotonin, 5-Hydroxytryptamine Receptor 3 (5HT3), HTR3A (gene 3359) (UniProt P46098). In words: NVS_LGIC_h5HT3: NovaScreen (NVS) Ligand-Gated Ion Channel Assay for human Serotonin, 5-Hydroxytryptamine Receptor 3 (5HT3) (AID 2283325). Put shortly:
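Radioligand displacement binding to human 5-HT3 from HEK293 membranes, read by filter-based scintillation counting after 1 h. Screen at 25 uM in duplicate; chemicals passing threshold were retested in concentration-response up to 50 uM.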

Test [6] concerns the target rat Gamma-Aminobutyric Acid Type A Receptor, Non-Selective (GABAR-NonSelective), Gabra1 (gene 29705) (UniProt P62813). The test is described as follows: NVS_LGIC_rGABAR_NonSelective: NovaScreen (NVS) Ligand-Gated Ion Channel Assay for rat Gamma-Aminobutyric Acid Type A Receptor, Non-Selective (GABAR-NonSelective) (AID 2283326). The procedure, abridged: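 Radioligand displacement on rat whole-brain extract, 1 h, filter scintillation readout; signal loss fitted versus DMSO. Primary screen in duplicate at 25 uM; hits (e.g. ≥30% inhibition) retested in concentration-response up to 50 uM.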

In test [7] the target is Voltage-gated inwardly rectifying potassium channel KCNH2 (Homo sapiens) (UniProt Q12809). The test is described as follows: NVS_IC_hKhERGCh: NovaScreen (NVS) Ion Channel Assay for human Potassium Channel ERG (KhERGCh) (AID 2283333). Put shortly: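 Cell-free radioligand competition binding on hERG protein extracted from CHO cells, read by filter-based scintillation counting 0.75 h after dosing. Primary screen at 25 uM in duplicate, actives followed in concentration series. Signal loss fitted versus DMSO.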
Voltage-gated inwardly rectifying potassium channel KCNH2 (Homo sapiens), sequence (Q12809 whole entry, looked up): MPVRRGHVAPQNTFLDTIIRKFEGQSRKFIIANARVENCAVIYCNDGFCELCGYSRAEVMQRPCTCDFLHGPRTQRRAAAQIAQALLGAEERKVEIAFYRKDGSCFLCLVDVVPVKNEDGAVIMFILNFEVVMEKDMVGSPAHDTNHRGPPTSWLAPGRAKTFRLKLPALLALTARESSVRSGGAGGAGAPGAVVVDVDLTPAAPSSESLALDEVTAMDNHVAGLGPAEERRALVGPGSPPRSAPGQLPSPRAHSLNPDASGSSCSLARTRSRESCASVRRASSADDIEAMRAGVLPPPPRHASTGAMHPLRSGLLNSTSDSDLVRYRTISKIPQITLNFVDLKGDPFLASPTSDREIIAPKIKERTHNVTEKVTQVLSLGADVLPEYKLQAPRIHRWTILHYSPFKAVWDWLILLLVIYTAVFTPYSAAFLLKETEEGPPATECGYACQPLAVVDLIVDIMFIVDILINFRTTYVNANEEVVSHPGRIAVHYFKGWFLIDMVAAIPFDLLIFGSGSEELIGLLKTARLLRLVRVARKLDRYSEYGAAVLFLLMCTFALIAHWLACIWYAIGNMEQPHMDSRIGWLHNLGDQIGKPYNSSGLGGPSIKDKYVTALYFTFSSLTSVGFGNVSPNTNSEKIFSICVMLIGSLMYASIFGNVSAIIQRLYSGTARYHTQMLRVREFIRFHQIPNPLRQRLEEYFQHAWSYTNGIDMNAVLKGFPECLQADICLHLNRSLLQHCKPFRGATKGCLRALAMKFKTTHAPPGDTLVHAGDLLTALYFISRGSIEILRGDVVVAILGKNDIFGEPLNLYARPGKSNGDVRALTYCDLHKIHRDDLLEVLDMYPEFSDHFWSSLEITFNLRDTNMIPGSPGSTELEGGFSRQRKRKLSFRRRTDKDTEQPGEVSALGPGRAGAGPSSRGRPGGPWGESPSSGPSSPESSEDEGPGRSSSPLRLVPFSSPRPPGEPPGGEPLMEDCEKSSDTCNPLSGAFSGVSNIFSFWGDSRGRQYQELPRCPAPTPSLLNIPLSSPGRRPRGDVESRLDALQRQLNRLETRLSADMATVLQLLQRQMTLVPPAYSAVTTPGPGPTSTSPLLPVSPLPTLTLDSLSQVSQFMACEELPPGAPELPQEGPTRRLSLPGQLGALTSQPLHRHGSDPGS

The target in test [8] is bovine Gamma-Aminobutyric Acid Type A Receptor Agonist (GABAR Agonist), GABRA1 (gene 780973) (UniProt P08219). In words: NVS_LGIC_bGABAR_Agonist: NovaScreen (NVS) Ligand-Gated Ion Channel Assay for bovine Gamma-Aminobutyric Acid Type A Receptor Agonist (GABAR Agonist) (AID 2283338). Put shortly: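 Radioligand binding to bovine cerebellar membranes in agonist format, read by filter-based scintillation counting after 1 h. Primary screen in duplicate at 25 uM, with actives followed in concentration series. Gain of signal versus DMSO.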
bovine Gamma-Aminobutyric Acid Type A Receptor Agonist (GABAR Agonist), GABRA1 (gene 780973), sequence (P08219 whole entry, looked up): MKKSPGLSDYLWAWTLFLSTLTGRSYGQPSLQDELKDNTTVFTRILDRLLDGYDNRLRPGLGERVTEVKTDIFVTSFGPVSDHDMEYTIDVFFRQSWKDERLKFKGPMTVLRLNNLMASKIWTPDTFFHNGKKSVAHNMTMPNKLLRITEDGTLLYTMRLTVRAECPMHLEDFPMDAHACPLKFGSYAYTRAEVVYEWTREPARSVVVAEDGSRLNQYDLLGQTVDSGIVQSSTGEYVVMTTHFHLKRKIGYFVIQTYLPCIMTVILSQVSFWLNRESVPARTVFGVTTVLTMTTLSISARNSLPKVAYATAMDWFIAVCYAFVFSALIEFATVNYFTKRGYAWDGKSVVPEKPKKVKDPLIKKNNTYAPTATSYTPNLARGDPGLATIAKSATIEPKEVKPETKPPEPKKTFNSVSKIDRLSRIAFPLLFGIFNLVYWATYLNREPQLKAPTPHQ

Test [9] deals with rat Glycine Receptor, Strychnine-sensitive (GlyRStrySens), Glra1 (gene 25674) (UniProt P07727). The test is described as follows: NVS_LGIC_rGlyRStrySens: NovaScreen (NVS) Ligand-Gated Ion Channel Assay for rat Glycine Receptor, Strychnine-sensitive (GlyRStrySens) (AID 2283341). Put shortly:
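Radioligand displacement on rat spinal cord membranes, 1 hr, filter scintillation read-out. Single-concentration duplicate screen at 25 uM; chemicals meeting threshold (e.g., 30% inhibition) rerun in concentration-response up to 50 uM. Loss of binding fitted versus DMSO.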

Test [10] concerns guinea pig Histamine Receptor (H2), gene 100729734. The test is described as follows: NVS_GPCR_gH2: NovaScreen (NVS) G Protein-Coupled Receptor Assay for guinea pig Histamine Receptor (H2) (AID 2283342). Put shortly:
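Radioligand displacement on guinea pig striatal membranes, 1 h after dosing, filter-based scintillation counting; loss of signal versus DMSO. Single-point screen at 25 uM in duplicate, then concentration-response up to 50 uM.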

The target of test [11] is rat Thyrotropin Releasing Hormone Receptor (TRH), Trhr (gene 25570) (UniProt Q01717). The test is described as follows: NVS_GPCR_rTRH: NovaScreen (NVS) G Protein-Coupled Receptor Assay for rat Thyrotropin Releasing Hormone Receptor (TRH) (AID 2283329).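 Note: hit means lower bound tracer signal versus DMSO baseline.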 The procedure, abridged: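 Rat forebrain membrane prep, radioligand displacement, filter scintillation readout at 4 h. Single conc 25 uM, duplicate; actives retested as concentration series. DMSO = negative control/baseline.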
rat Thyrotropin Releasing Hormone Receptor (TRH), Trhr (gene 25570), sequence (Q01717 whole entry, looked up): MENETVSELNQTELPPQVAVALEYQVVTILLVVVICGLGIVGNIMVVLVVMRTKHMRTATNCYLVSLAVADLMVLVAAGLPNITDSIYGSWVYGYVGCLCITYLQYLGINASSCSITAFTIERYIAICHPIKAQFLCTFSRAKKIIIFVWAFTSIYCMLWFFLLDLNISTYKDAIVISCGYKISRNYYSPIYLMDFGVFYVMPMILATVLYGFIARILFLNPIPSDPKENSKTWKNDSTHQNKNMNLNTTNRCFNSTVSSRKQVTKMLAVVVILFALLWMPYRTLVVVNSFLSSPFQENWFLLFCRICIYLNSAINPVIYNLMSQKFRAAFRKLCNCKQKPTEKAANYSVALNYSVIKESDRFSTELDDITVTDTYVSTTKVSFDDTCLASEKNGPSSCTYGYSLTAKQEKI

For test [12], the target named is rat Peripheral-type Benzodiazepine Receptor (PBR), Tspo (gene 24230) (UniProt P16257). In words: NVS_MP_rPBR: NovaScreen (NVS) Membrane Protein Assay for rat Peripheral-type Benzodiazepine Receptor (PBR) (AID 2283335). The procedure, abridged: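 Radioligand displacement, rat kidney membrane prep, 1 h exposure, filter-based scintillation read; DMSO baseline, loss-of-signal scored. Primary screen at 25 uM in duplicate, actives followed up in concentration series.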
rat Peripheral-type Benzodiazepine Receptor (PBR), Tspo (gene 24230), sequence (P16257 whole entry, looked up): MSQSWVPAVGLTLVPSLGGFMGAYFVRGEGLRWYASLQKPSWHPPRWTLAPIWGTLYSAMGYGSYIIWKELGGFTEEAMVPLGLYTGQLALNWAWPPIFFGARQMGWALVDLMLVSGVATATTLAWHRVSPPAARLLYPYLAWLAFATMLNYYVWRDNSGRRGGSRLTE

Test [13] concerns the target rat Glutamate, NMDA Agonist Site (GluNMDA), Grin1 (gene 24408) (UniProt P35439). In words: NVS_LGIC_rGluNMDA_Agonist: NovaScreen (NVS) Ligand-Gated Ion Channel Assay for rat Glutamate, NMDA Agonist Site (GluNMDA) (AID 2283327). Put shortly: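 Rat forebrain membranes, radioligand binding in the agonist-site protocol; 1 h after dosing; filter-based scintillation counting. Single-concentration duplicate screen at 25 uM, then concentration-response up to 50 uM for actives; gain-of-signal vs DMSO.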

Test [14] deals with rat Glutamate, MK-801 Agonist Site (GluNMDA_MK801), Grin1 (gene 24408) (UniProt P35439). The test is described as follows: NVS_LGIC_rGluNMDA_MK801_Agonist: NovaScreen (NVS) Ligand-Gated Ion Channel Assay for rat Glutamate, MK-801 Agonist Site (GluNMDA_MK801) (AID 2283340). The procedure, abridged:
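Radioligand binding at MK-801 site in rat forebrain membranes, 1.5 h incubation, filter-based scintillation counting. Initially 25 uM in duplicate; actives then run in concentration-response up to 50 uM, fitted for gain of signal versus DMSO.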

Test [15] concerns the target human Peripheral-type Benzodiazepine Receptor (PBR), TSPO (gene 706) (UniProt P30536). In words: NVS_MP_hPBR: NovaScreen (NVS) Membrane Protein Assay for human Peripheral-type Benzodiazepine Receptor (PBR) (AID 2283331).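 Note: hits reduce radioligand binding relative to DMSO baseline.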 Put shortly:
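Radioligand displacement on human colonic cell membranes, 1 h incubation; bound radioactivity by filtration and scintillation counting. Primary screen in duplicate at 25 uM single concentration, actives followed up in concentration series; loss of binding versus DMSO.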

In test [16] the target is rat Glutamate, AMPA Site (AMPA), Gria1 (gene 50592) (UniProt P19490). In words: NVS_LGIC_rAMPA: NovaScreen (NVS) Ligand-Gated Ion Channel Assay for rat Glutamate, AMPA Site (AMPA) (AID 2283324). The procedure, abridged:
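Rat forebrain membranes; radioligand binding read 1 h after dosing by filtration and scintillation counting. Duplicate single-point screen at 25 uM, then concentration-response to 50 uM for threshold hits (e.g. 30% inhibition); loss of signal vs DMSO.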

By AC50 is commonly meant the concentration giving half of the maximal activity seen.

bovine Gamma-Aminobutyric Acid Type A Receptor BDZ, alpha 5 site (GABARa5), GABRA5 (gene 523515), sequence (Q08E50 whole entry, looked up): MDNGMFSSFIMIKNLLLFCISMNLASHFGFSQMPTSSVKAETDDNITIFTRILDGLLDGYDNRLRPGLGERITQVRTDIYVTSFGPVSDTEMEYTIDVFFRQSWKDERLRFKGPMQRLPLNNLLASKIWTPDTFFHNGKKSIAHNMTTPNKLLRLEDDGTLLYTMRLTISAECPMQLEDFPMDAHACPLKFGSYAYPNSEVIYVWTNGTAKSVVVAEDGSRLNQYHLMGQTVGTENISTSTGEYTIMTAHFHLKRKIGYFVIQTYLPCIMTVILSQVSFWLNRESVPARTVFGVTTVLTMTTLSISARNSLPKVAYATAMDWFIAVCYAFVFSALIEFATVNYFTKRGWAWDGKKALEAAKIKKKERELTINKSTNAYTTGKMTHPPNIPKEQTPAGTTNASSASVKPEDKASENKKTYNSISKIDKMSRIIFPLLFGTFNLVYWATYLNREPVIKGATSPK
human Serotonin, 5-Hydroxytryptamine Receptor 3 (5HT3), HTR3A (gene 3359), sequence (P46098 whole entry, looked up): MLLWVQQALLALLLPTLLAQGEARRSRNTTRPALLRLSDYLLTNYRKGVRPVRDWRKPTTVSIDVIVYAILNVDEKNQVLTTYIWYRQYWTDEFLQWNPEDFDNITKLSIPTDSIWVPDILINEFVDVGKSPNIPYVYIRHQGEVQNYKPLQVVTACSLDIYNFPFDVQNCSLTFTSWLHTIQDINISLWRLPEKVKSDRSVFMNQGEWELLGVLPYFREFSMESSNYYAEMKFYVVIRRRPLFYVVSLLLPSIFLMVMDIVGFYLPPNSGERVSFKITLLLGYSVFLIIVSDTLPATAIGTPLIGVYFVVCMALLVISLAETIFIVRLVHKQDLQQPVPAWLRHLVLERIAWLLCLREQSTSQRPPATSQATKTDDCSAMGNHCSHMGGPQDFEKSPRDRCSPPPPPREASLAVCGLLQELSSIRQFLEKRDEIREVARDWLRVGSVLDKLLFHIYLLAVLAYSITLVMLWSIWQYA
rat Glycine Receptor, Strychnine-sensitive (GlyRStrySens), Glra1 (gene 25674), sequence (P07727 whole entry, looked up): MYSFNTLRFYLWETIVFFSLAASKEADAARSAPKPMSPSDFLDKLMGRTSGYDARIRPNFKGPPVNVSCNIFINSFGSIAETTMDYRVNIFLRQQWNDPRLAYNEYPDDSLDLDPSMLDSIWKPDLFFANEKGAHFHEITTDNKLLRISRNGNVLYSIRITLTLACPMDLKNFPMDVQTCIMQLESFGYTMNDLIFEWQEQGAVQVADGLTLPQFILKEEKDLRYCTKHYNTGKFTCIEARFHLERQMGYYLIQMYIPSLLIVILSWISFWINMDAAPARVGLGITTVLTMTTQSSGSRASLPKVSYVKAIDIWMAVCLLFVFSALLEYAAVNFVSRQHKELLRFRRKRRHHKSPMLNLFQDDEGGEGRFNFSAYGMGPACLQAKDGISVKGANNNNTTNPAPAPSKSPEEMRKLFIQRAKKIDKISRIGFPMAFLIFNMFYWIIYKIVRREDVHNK
rat Gamma-Aminobutyric Acid Type A Receptor, Non-Selective (GABAR-NonSelective), Gabra1 (gene 29705), sequence (P62813 whole entry, looked up): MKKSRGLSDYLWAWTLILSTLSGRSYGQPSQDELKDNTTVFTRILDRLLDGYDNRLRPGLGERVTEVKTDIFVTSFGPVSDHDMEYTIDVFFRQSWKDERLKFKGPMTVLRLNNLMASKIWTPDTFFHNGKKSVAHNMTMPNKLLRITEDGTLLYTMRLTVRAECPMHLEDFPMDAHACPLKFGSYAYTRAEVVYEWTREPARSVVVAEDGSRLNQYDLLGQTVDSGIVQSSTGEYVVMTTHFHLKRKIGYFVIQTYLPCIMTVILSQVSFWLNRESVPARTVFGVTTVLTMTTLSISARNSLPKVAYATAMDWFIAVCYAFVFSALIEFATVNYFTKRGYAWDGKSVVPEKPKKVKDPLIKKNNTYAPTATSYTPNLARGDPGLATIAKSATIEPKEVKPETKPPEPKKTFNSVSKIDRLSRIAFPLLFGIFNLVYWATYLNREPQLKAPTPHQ

Consider `CCC(C)N(C)C(=O)c1cc2ccccc2c(-c2ccccc2Cl)n1` (configuration not stated), for which the outcome in test [1] and in test [2] was inactive. For the same molecule, the AC50 in [3] was 9.12 µM (active).

In the case of `O=C1NC(=O)C(c2ccccc2)(c2ccccc2)N1`, the molecule was called inactive in test [4].

Turning to `OCC(O)CO`, in test [5], the AC50 is 25 µM (active).

Regarding `CSc1ccc(Oc2ccc(S(N)(=O)=O)cc2CN(C)C)cc1C`, the AC50 in [4] is 13.5 µM (active); in test [6], 10.3 µM (active); in test [3], 10.1 µM (active); in [8] it was 38.8 µM (active); in [10], 11.7 µM (active). For the same molecule, the call in [5], in [7] and in test [9] was inactive.

On to `CO[C@@H]1COCC[C@@H]1N[C@@H]1CC[C@@](C(=O)N2CCc3ncc(C(F)(F)F)cc3C2)(C(C)C)C1`, for which the half-maximal activity concentration (AC50) in test [4] was 9.94 µM (active).

Consider `COc1ccc(C(=O)Nc2nc3ccccc3c(NCc3ccccc3)c2C#N)cc1`, for which, in [1], the call was inactive.

`CCCCc1nc2cccnc2n1Cc1ccc(-c2ccccc2-c2nnn[nH]2)cc1`: the molecule was classed as inactive in [1], in test [11] and in [10]. The half-maximal activity concentration (AC50) in test [12] was 14.6 µM (active).

Regarding `CN(C)CCCN1c2ccccc2Sc2ccc(Cl)cc21`, the half-maximal activity concentration (AC50) was 1.96 µM (active) in test [4]; 25 µM (active) in [5]; 25 µM (active) in [13]; 10.4 µM (active) in test [7]; 2.52 µM (active) in [3]; 25 µM (active) in test [14]. The half-maximal activity concentration (AC50) in test [10] was 1.42 µM (active). The molecule was classed as inactive in test [8].

On to `Cc1cn([C@H]2C=C[C@@H](CO)O2)c(=O)[nH]c1=O`, for which the concentration at half-maximal activity (AC50) in test [5] is 8.81 µM (active).

In the case of `O=C(N[C@@H](c1ccccc1)[C@@H]1CCCCN1)c1cccc(C(F)(F)F)c1Cl`, the concentration at half-maximal activity (AC50) in test [4] is 1.27 µM (active); in test [15], 17.9 µM (active); in test [7], 32.9 µM (active); in test [12], 25 µM (active); in [3], 0.967 µM (active).

With `CCc1nc(N)nc(N)c1-c1ccc(Cl)cc1`, the half-maximal activity concentration (AC50) in test [4] is 3.65 µM (active); in test [6] it was 0.0648 µM (active); in [3] it was 8.32 µM (active); in test [8], 8.29 µM (active); in test [9] it was 2.7 µM (active); in test [10], 2.94 µM (active). In test [12], the outcome was inactive.

As to `NC(=Nc1ccccc1)Nc1ccccc1`, the result in test [4] and in test [13] was inactive. For the same molecule, in test [3], the AC50 is 40.6 µM (active).

Consider `CC(C)NCC(O)c1ccc(O)c(O)c1` (configuration not stated), for which the outcome in test [16] and in test [10] was inactive.

Consider `CCCCCCCCCC[N+](C)(C)[O-]`, for which, in test [4], the AC50 was 19.1 µM (active). In addition, in test [10], the molecule was called inactive.
